Screens as filed in PubChem BioAssay.
D1 PAM: enhances dopamine response at the human D1 receptor; P21728; HEK293 TREx D1 cells, calcium flux, dopamine EC20 potentiation; 360,000 compounds, 0.036% hits; potentiation, % at 10 µM; in the data active = potentiation above about 30%; note: 0% is about no effect
Target sequence (P21728 whole entry, looked up): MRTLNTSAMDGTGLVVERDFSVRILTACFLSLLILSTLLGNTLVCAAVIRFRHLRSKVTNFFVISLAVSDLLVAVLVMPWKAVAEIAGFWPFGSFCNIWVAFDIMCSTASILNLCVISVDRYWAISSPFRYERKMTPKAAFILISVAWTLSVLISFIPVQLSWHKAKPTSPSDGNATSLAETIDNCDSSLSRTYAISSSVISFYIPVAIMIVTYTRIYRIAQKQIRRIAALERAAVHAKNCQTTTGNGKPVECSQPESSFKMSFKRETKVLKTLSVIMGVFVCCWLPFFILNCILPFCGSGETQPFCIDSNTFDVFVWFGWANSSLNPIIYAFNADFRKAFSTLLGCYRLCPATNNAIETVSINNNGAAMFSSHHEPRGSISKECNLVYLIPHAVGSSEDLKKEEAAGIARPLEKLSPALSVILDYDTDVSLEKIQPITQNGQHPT
TRHR enhancer: allosteric enhancers of human TRH receptor | 360,000 compounds, 0.66% hits | TRHR cells, fluo-8 calcium fluorescence, EC20 TRH enhancement | enhancement, % at 2 µM; in the data active = enhancement above about 30%; note: 0% is about no effect
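Enhancer read-out: after compound pinning and an initial kinetic agonist-mode read, an EC20 of TRH (10 nM final) was injected and fluo-8 calcium signal (Ex 480/Em 530) followed at 1 s/cycle for 100 cycles in TRHR-expressing cells.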
D1 antag: blocks dopamine activation of the human D1 receptor; P21728; HEK293 TREx D1 cells, calcium flux, dopamine EC80; hits give low values; activity change, negative = inhibition, % at 10 µM; 360,000 compounds, 3.2% hits; in the data active = activity change below about -30%; note: % is set by controls: 0 for no effect and ±100 for the full control effect
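Kinetic fluorescence of a calcium dye serves as the read-out. D1-expressing Hek293 Trex cells, induced overnight at 30 C, are exposed to compound for 180 s before an EC80 dopamine addition, then read 180 s further.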
D1 ag: human D1 receptor agonism. P21728. HEK293 T-REx D1 cells, calcium flux, agonist mode. activation, % at 2 µM. 360,000 compounds, 1% hits. AID 504660; note: 0% is about no effect
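Inducible HEK293 T-REx D1 cells, force-coupled to calcium signalling, were plated at 4000 cells/well with tetracycline and held overnight at 30 C. After no-wash calcium dye loading, compound-evoked calcium rise over 180 s flagged agonists.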
TRHR ag: TRH receptor (human) agonism. activation, % at 2 µM. 360,000 compounds, 0.18% hits. P34981. TRHR cells, calcium flux fluo-8, FDSS agonist mode; note: 0% is about no effect
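Agonist-mode FDSS calcium read (Ex 480/Em 530, 1 s cycles) in 1536-well TRHR cells with fluo-8 dye, after 10-cycle baseline and 23 nL compound addition; TRH at EC20 (10 nM final) added afterwards for the enhancer phase.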
Active calls of the source: *; . = no result given; ! = repeats disagree. In the library only some 4.6% were active in any assay of this set; here they are far more common. Cut-off read from the data, not from the text of the source, unless noted: active = activation above about 30%; inactive = the rest.

SMILES	D1 PAM	TRHR enhancer	D1 antag	D1 ag	TRHR ag
CC(C)S(=O)(=O)c1csc(NC(=O)Nc2cccc([N+](=O)[O-])c2)c1Cl	-9	-9	-33*	20	0
Cc1ccc(C(=O)NC2CC3CCC(C2)N3Cc2ccco2)cc1 (configuration not stated)	-28	4	-70*	0	0
CSc1nc(-c2ccc(Cl)cc2Cl)[nH]c(=O)c1C#N	3	-4	4	2	0
O=C(COc1ccc(F)cc1)Nc1ccc(-n2cnnn2)cc1	-12	-2	-36*	4	0
CN(Cc1ccccc1F)C(=O)CN1CCN(S(=O)(=O)c2ccc3c(c2)OCCCO3)CC1	-6	-2	-31*	8	-1
COc1ccc(CCN2C(=S)N(C)C(=O)C2CC(=O)Nc2ccc(OC)cc2)cc1 (configuration not stated)	-4	3	-11	7	1
c1ccc2c(CNc3ccc(CNc4ncn[nH]4)cc3)cccc2c1	-7	-11	-46*	11	1
CCCN(CCC)CCCNC(=S)Nc1ccc2nc3n(c(=O)c2c1)CCCCC3	-10	2	-30*	0	0
COc1ccc(CNC(=O)c2cc(-c3cccs3)nc3ccccc23)c(OC)c1	-1	6	-46*	4	-2
CC(C)Oc1ccc(OCCCN2CCCCCC2)cc1	-8	2	14	-2	0
COc1ccc(-n2nnc(-c3nc(-c4cccs4)no3)c2N)cc1OC	0	0	-2	0	0
COc1ccc2c(c1)c1c(c(=O)n(Cc3ccccc3)c(=O)n1CC(=O)Nc1ccc(C)cc1C)n2C	-1	3	-65*	-1	-1
O=C(Nc1cc(C(F)(F)F)ccc1Cl)[C@H](O)CCc1ccccc1	-5	-4	-8	17	1
O=C(CCC(=O)N1CCN(c2ccccc2F)CC1)N1CCN(c2ccc(F)cc2)CC1	-1	1	-14	4	0
CC(C)OCCCn1c(=O)c2ccccc2n2c(-c3ccc(F)cc3)nnc12	-2	12	-6	10	-1
COc1ccccc1-n1nc(-c2ccccc2)c2cnc3c(F)cc(F)cc3c21	2	-4	30	0	-1
Cc1cccc(OCC(=O)NCCc2nc3ccccc3[nH]2)c1C	-2	3	-5	1	0
Oc1ccc(Cl)cc1N=Cc1sc2ccccc2c1Cl	-4	-1	3	0	1
Cc1ccc(S(=O)(=O)c2cn(CC(=O)Nc3ccc(F)cc3)c3cc4c(cc3c2=O)OCO4)cc1	-3	0	-2	1	1
Cc1cc(NC(=O)CSc2ccc(Cl)cc2)no1	-4	-3	3	3	-5
COc1cccc(CC(=O)OCC(=O)NNC(=O)c2ccc(Br)cc2)c1	.	-1	-33*	7	0
CCc1nn(CCCC(=O)NCc2ccc(OC)c(OC)c2)c(=O)c2cc3occc3n12	-4	-4	-1	0	0
CC(C)C(=O)OC/C(O)=C(\C#N)c1nc2ccccc2[nH]1	-6	-5	-25	2	2
O=C(Nc1ccc(Br)cn1)c1ccc(COc2c(F)c(F)cc(F)c2F)o1	.	10	-6	32*	1
COc1ccc(N2C(=O)CS(=O)(=O)C23C(=O)N(Cc2ccc(F)cc2)c2ccc(C)cc23)cc1 (configuration not stated)	3	-13	-8	8	1
COc1cccc(/C=C/C(=O)OCC(=O)Nc2cccc(S(=O)(=O)N3CCCCC3)c2)c1OC	6	34*	-24	4	0
Cc1ccc(C2CCN(C(=O)c3cnn(-c4ccc(C)c(C)c4)c3C3CCN(C(=O)OC(C)(C)C)CC3)C2)cc1 (configuration not stated)	-6	10	3	-1	0
COc1cc(OC)c(C2Nc3c(C)cccc3-c3cc(C)nn32)cc1OC (configuration not stated)	-5	31*	-7	3	-1
COc1ccc(-c2cc(C(=O)NCCc3ccccc3)c3cc(C(C)C)ccc3n2)cc1	-2	-4	12	7	1
Cc1cc(CNC(=O)c2cccc([N+](=O)[O-])c2C)c2ccccc2n1	-7	4	-46*	26	0
